# Data from the supplement of paper PMC6658780.
# Where a name gives a salt, the structure may show the parent alone. ± gives the standard deviation of the averaged measurements.
# Assays:
# [1] = tested on: Klebsiella pneumoniae KPC-119; assay: percent growth inhibition of drug alone vs DMSO control; higher = more growth inhibition; settings: antibiotic (0.125x MIC): none (0.1% DMSO)
# [2] = tested on: Klebsiella pneumoniae KPC-119; assay: percent growth inhibition of drug + antibiotic vs DMSO control; higher = more growth inhibition
# [3] = tested on: Klebsiella pneumoniae NCTC-13439; assay: percent growth inhibition of drug alone vs DMSO control; higher = more growth inhibition; settings: antibiotic (0.125x MIC): none (0.1% DMSO)
# [4] = tested on: Klebsiella pneumoniae NCTC-13439; assay: percent growth inhibition of drug + antibiotic vs DMSO control; higher = more growth inhibition; settings: antibiotic (0.125x MIC): tigecycline; 7 µM
# [5] = antibiotic (0.125x MIC): colistin, 20 µM
# [6] = antibiotic (0.125x MIC): colistin, 7 µM
smiles,measurement,setting,value
C[N+]1([O-])[C@@H]2C[C@@H](OC(=O)[C@H](CO)c3ccccc3)C[C@H]1[C@@H]1O[C@@H]12 (stereo partly drawn) [Scopolamin-N-oxide hydrobromide],percent growth inhibition of drug alone,[1]; 7 µM,-1.08 ± 2.3%
same,percent growth inhibition of drug alone,[1]; 20 µM,-2.41 ± 3.1%
same,percent growth inhibition,[2]; [5],7.85 ± 0.11%
C=CCN1CC[C@]23c4c5ccc(O)c4O[C@H]2C(=O)CC[C@@]3(O)[C@H]1C5 [Naloxone hydrochloride],percent growth inhibition of drug alone,[1]; 7 µM,-0.923 ± 1.2%
same,percent growth inhibition of drug alone,[1]; 20 µM,0.247 ± 1.1%
same,percent growth inhibition,[2]; [5],-10.2 ± 2.5%
O=C([O-])c1ccccc1-c1c2cc(Br)c(=O)cc-2oc2[c]([Hg+])c([O-])c(Br)cc12.[Na+].[Na+].[OH-] [Merbromin],percent growth inhibition of drug alone,[1]; 7 µM,1.39 ± 0.87%
same,percent growth inhibition of drug alone,[1]; 20 µM,7.86 ± 1.4%
same,percent growth inhibition of drug alone,[3]; 7 µM,-0.236 ± 1.4%
same,percent growth inhibition of drug alone,[3]; 20 µM,15.7 ± 0.91%
same,percent growth inhibition,"[2]; antibiotic (0.125x MIC): gentamicin, 7 µM",2.44 ± 4%
same,percent growth inhibition,"[2]; antibiotic (0.125x MIC): meropenem, 20 µM",99.619 ± 0.036%
same,percent growth inhibition,[4],-5.98 ± 14%
C#CCN(C)[C@H](C)Cc1ccccc1 [Selegiline hydrochloride],percent growth inhibition of drug alone,[1]; 7 µM,-1.33 ± 2.5%
same,percent growth inhibition of drug alone,[1]; 20 µM,0.878 ± 0.49%
same,percent growth inhibition,[2]; [5],4.23 ± 6.9%
CCn1cc(C(=O)O)c(=O)c2cc3c(cc21)OCO3 [Oxolinic acid],percent growth inhibition of drug alone,[1]; 7 µM,6.34 ± 3%
same,percent growth inhibition of drug alone,[1]; 20 µM,16.3 ± 9.5%
same,percent growth inhibition,[2]; [6],37.9 ± 7.2%
same,percent growth inhibition,[2]; [5],100.2 ± 0.18%
C[C@]12CC[C@H](O)C[C@@H]1CC[C@@H]1[C@@H]2CC[C@]2(C)C(=O)CC[C@@H]12 [Epiandrosterone],percent growth inhibition of drug alone,[1]; 7 µM,0.561 ± 2%
same,percent growth inhibition of drug alone,[1]; 20 µM,-1.04 ± 0.09%
same,percent growth inhibition,[2]; [6],-6.74 ± 2.2%
